Screening results (PubChem BioAssay)
SMARCA2 activ = SMARCA2 function activation, primary screen; MG213 cells, MMTV-luciferase reporter, dexamethasone, overnight; activation, % at 9.1 µM; 1% of 370,000 active; AID 652017; in the data active = activation above about 7.8%;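 also: 0% = vehicle wells and 100% = reference activator wells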
hgDAF12 agonist = activates the H. glycines DAF-12 receptor ligand-binding domain | AID 687014 | activation, % at 6.8 µM | 1.8% of 370,000 active | HEK293 GAL4-hgDAF12 UAS-luciferase reporter, agonist luminescence; normalized to butyrate control;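 active = activation above a cutoff set at the mean of all screened compounds plus 3 SD, cut at about 10% in these data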;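 also: 0% = DMSO wells and 100% = sodium butyrate wells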
DAX1 inh = inhibitors of DAX1 repression of SF-1 activated StAR promoter | inhibition, % at 6.8 µM | 1.1% of 370,000 active | HEK293T StAR-luciferase reporter, SF-1/DAX-1 repression relief;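 active = inhibition above the mean over all tested compounds plus 3 SD, cut at about 3.6% in these data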;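 also: 0% = DAX-1 cells with DMSO and 100% = cells lacking DAX-1 with DMSO; higher inhibition means more luminescence from relief of DAX-1 repression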
ssDAF-12 act = activators of S. stercoralis DAF-12 nuclear receptor; 1% of 370,000 active; HEK293 ssDAF-12/GRIP1 lit1-tk-luc reporter, luminescence; % of 3 µM dafachronic acid response; activation, % at 6.8 µM;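 active = activation above the mean over all tested compounds plus 3 SD, cut at about 0.9% in these data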;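 also: 0% = DMSO-only wells and 100% = 3 µM delta7-dafachronic acid wells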
hcDAF12 agonist = H. contortus DAF-12 activation, primary screen; 1.4% of 370,000 active; activation, % at 6.8 µM; HEK293 hcDAF-12 lit1-tk-luc reporter, luminescence; 0% DMSO, 100% Δ7-dafachronic acid;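 active = activation above the mean of all tested compounds plus 3 SD, cut at about 5.5% in these data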;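 also: 100% = response to 3 µM Δ7-dafachronic acid high control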
DAX1 conf = confirmation of human DAX1 (NR0B1) inhibitors; shares compounds with DAX1 inh; HEK293T StAR-promoter luciferase reporter, SF-1/DAX-1 repression; inhibition, % at 6.8 µM; 87% of 2,400 active; AID 652134;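 active = inhibition above the average of every tested compound plus 3 SD, cut at about 3.8% in these data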;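 also: 0% = DAX-1 cells with DMSO and 100% = no DAX-1 control cells with DMSO; active compounds raise luminescence by relieving repression of the StAR reporter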
Target sequence (P51843 whole entry, looked up): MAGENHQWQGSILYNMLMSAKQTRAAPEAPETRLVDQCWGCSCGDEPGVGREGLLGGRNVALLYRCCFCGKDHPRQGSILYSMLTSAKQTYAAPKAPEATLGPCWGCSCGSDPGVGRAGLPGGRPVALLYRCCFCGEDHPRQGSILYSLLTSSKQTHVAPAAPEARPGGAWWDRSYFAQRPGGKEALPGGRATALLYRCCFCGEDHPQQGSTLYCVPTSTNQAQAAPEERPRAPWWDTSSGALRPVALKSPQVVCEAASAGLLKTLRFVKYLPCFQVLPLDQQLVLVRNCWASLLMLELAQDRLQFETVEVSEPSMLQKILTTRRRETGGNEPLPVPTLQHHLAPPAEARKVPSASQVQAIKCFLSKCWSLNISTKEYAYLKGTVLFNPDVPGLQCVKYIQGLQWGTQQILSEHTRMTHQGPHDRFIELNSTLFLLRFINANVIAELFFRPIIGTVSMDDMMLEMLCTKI
SF1 mutant ctr = counter-screen for DAX1 inhibitors: nonselective inhibitors with SF-1 AF2 mutant; shares compounds with DAX1 inh; HEK293 StAR-luciferase, luminescence; inhibition, % at 6.8 µM; 78% of 2,400 active;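 active = inhibition above the mean of all tested compounds plus 3 SD, cut at about 3% in these data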;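 also: 0% = DAX-1 transfected cells with DMSO and 100% = cells without DAX-1 with DMSO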
Numbers without * were called inactive; / = no result shown. Shown are actives, neighbours in structure and some others; about 4.2% of the full set was active somewhere.

SMILES	SMARCA2 activ	hgDAF12 agonist	DAX1 inh	ssDAF-12 act	hcDAF12 agonist	DAX1 conf	SF1 mutant ctr
O=C(O)c1nnsc1-c1csnn1	1.7	1.9	-0.4	-1.2	-1.1	/	/
C=CCN1C(=O)[C@@H](CC(=O)NCc2ccc(OC)c(OC)c2)[C@]2(C(=O)OCC)CCCCC/C=C/12	-1.9	1.1	-0.3	-0.9	-1.4	/	/
COc1ccc(/C(C)=N/Nc2nccnc2Cl)cc1	7.9*	8.0	5.6*	0.7	2.4	4.2*	2.8
O=C(/C=C/c1ccco1)Nc1ccc2c(c1)OCO2	2.6	12.2*	6.1*	0.2	2.2	10.8*	6.0*
CC(C)COc1ccc(-c2nnc(-c3ccncc3)o2)cc1	0.7	4.6	1.3	-0.9	2.9	/	/
COC(=O)c1c(NC(=O)CN2CCN(c3ccccc3Cl)CC2)sc(C)c1C	-2.8	-2.4	-1.3	1.1*	4.4	/	/
COc1ccc2c(c1)[C@@H](NC(=O)C(F)(F)F)[C@@H]1CCCC[C@]21c1ccccc1	-2.4	-1.2	-0.3	-1.2	-1.0	/	/
CCOc1ccc(C(=O)Nc2nnc(SCC(=O)NCC3CCCO3)s2)cc1 (stereo unspecified)	4.8	7.1	5.4*	-0.2	6.1*	4.2*	2.1
Cc1cc(NC(=O)c2nn(C)c(C)c2Br)no1	4.3	2.2	4.6*	-0.5	2.6	4.6*	5.2*
CCc1ccc(NC(=O)Nc2ccon2)cc1	1.6	5.1	4.6*	-0.5	2.6	5.6*	5.4*
Cc1nc2ccc(NC(=O)Cc3cccc(F)c3)cc2s1	1.6	0.3	1.3	-1.3	0.4	/	/
CCOc1cc(C(=O)NN=C2CCCC2)cc(OCC)c1OCC	-2.3	-4.3	6.9*	-0.2	0.1	0.7	-2.2
CC(=NNS(=O)(=O)c1ccc([N+](=O)[O-])cc1)c1ccc(C)cc1	5.1	-2.5	0.7	-0.8	1.9	/	/
OC[C@H]1O[C@@H](c2nc(-c3ccc(Br)cc3)no2)C[C@@H]1O	2.1	11.6*	4.8*	-0.2	5.8*	6.0*	4.9*
Cc1ccc(C(=O)Nc2ncccc2O)o1	1.5	8.7	6.0*	-0.3	1.3	5.4*	1.4
COc1ccc(-n2c(=O)c(NC(=O)c3ccccc3)c3n(c2=S)CCCCC3)cc1	-2.1	0.0	4.9*	-1.5	-1.8	-0.3	-0.2
O=C(CSc1nc2ccccc2n1Cc1ccccc1Cl)N/N=C\c1cccc(Oc2ccccc2)c1	-5.6	1.9	-0.9	-1.6	1.0	/	/
CC1=NN(c2ccccc2)C(=O)/C1=C\c1sccc1C	-2.7	1.6	0.4	1.7*	3.0	/	/
O=C(Cn1cnc2ccccc2c1=O)c1ccc2ccccc2c1	-0.1	10.1	1.2	-0.4	1.2	/	/
COC(=O)[C@]12CCCCC=C1N(CCC1=CCCCC1)C(=O)[C@H](CC(=O)N1CCN(C(=O)c3ccco3)CC1)C2	0.2	-2.8	-1.9	-1.8	-3.1	/	/
O=C(CSc1nc2ccccc2o1)NN=C/C=C\c1ccccc1[N+](=O)[O-]	5.7	7.9	0.9	-0.1	4.9	/	/
COc1ccc(Oc2c(Br)cnn(Cc3cccc4ccccc34)c2=O)cc1	0.0	-1.8	1.0	-1.2	-2.0	/	/
CC(C)CN1C(=O)C[C@@]2(C(=O)N(C)c3ccc(NS(=O)(=O)c4ccc(F)cc4)cc32)C1c1ccccc1 (stereo partly specified)	-3.0	-0.3	0.7	-1.1	-1.3	/	/
O=C(NCCn1ccc2ccccc21)c1ccc2c(c1)OCO2	4.5	7.5	4.8*	0.0	4.2	12.7*	7.9*
O=C(Nc1ccc2c(c1)OCO2)c1ccccn1	3.1	11.4*	8.8*	0.2	1.8	9.9*	7.1*
N/C(=N\OC(=O)c1ccc(Cl)c([N+](=O)[O-])c1)c1ccccn1	1.9	0.3	-0.6	-1.4	-0.7	/	/
COc1cc2c(c(OC)c1OC)-c1ccc(OC)c(=O)cc1[C@@H](NC(C)=O)CC2	-1.9	-5.7	6.5*	-0.7	1.0	23.2*	-4.2
